Screening results (PubChem BioAssay)
The entries come from a sample that favours hits as a whole.
HttQ103 aggreg: inhibitors of mutant huntingtin aggregate formation in PC12 cells; PC12 HttQ103-GFP aggregates, Acumen cytometry, 40 h; Potency, µM (top dose mostly 46.1 µM), without a hit: at the top dose activity change, negative = inhibition, most hits filed as inhibitors; 220,000 compounds, 1.1% hits; further: potency means the concentration at half of the fitted maximal effect; on the % scale 0 is the no-effect control and ±100 the full control effect; nearly all actives have a fitted effect of over 60% in size
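Huntingtin Q103 exon 1–GFP aggregates in induced PC12 cells (100 nM tebufenozide) were quantified by cytometry from lysates, with compounds dosed in titration.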
HTT ATP protect: cytoprotection in Huntington HTT-Q103 PC12 cell model; PC12 HTT-Q103 induced, cytoprotection, ATP luminescence, 40 h; Potency, µM (series often up to 56.4 µM), without a hit: cytoprotection (ATP increase), most hits filed as activators; 230,000 compounds, 0.14% hits; AID 1471; further: potency means the concentration at half of the fitted maximal effect; % of control where 0% means no effect; nearly all actives have a fitted effect of over 45% in size
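Compounds were screened for protection of PC12 cells against cell death after tebufenozide induction (100 nM final) of mutant Huntingtin exon 1 (Q103) fused to GFP.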
PNC inhibitor: blocks assembly of the perinucleolar compartment. PC3M PTB-GFP, PNC prevalence imaging, 16 h; active compounds read low. activity change (PNC), negative = inhibition, % at 10 µM. 140,000 compounds, 3.1% hits;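 active means readout at or below -70, meaning at least 70% loss of cells showing the perinucleolar compartment, a nuclear body marking cancer cells; inconclusive means readout between -30 and a set limit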;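 further: plate controls were DMSO wells for no effect and camptothecin positive control wells for full effect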
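Read-out is percentage of cells bearing a perinucleolar compartment, from automated 20x imaging of fixed, Hoechst-stained PC3M PTB-GFP cells. Cells were seeded 4 h, then exposed 16 h to compound (23 nl of library stock) in duplicate plates.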
Numbers without * were called inactive; [ ] = dose if it differs, or a comment. Unless noted, the call rests on the fitted dose curve; in most records, active means well fitted curve in the direction sought with a large enough effect; inconclusive means small, poorly fitted or top-dose-only effect, or another doubt; inactive means no such curve, though single readings can be large; an effect the other way counts as inactive or inconclusive.

How did CCC1=Nc2cc(C(=O)NCc3ccco3)ccc2Sc2ccc(Cl)cc21 do in these assays?
HttQ103 aggreg: 4%; HTT ATP protect: -55%[10 µM]; PNC inhibitor: -100*

Results for O=C1CSC(=S)N1/N=C\c1ccc(Cl)c([N+](=O)[O-])c1 ?
HTT ATP protect: 14%[10 µM]

What do the screens show for `Cc1nn(-c2ccccc2)c(N)c1C1(O)C(=O)Nc2ccc([N+](=O)[O-])cc21` (centres undefined)?
HttQ103 aggreg: -3%[9.22 µM]; HTT ATP protect: -12%[10 µM]

How did CCNc1nc(NCC)nc(SCCOc2ccc(C)cc2)n1 do in these assays?
HttQ103 aggreg: -7%; PNC inhibitor: -113*

How did Cc1ccc(SCCNC(=O)c2ccc(C)c(S(=O)(=O)Nc3ccccc3C)c2)cc1 do in these assays?
HttQ103 aggreg: 18µM*; HTT ATP protect: -65%; PNC inhibitor: 15

How did Cc1ccc(-c2nc3cccnc3s2)cc1NS(=O)(=O)c1ccc2c(c1)OCCO2 do in these assays?
HttQ103 aggreg: -20%; HTT ATP protect: -4%[10 µM]; PNC inhibitor: -108*

Results for CC(C)[C@H](NC(=O)OC(C)(C)C)c1nnc(S(=O)(=O)Cc2c(F)cccc2Cl)o1 ?
HttQ103 aggreg: 10µM*; HTT ATP protect: -115%; PNC inhibitor: 21

How did CN1CCN(C(=O)c2cnn3c(C(F)(F)F)cc(-c4ccc5c(c4)OCO5)nc23)CC1 do in these assays?
HttQ103 aggreg: -22%; HTT ATP protect: -15%; PNC inhibitor: 16

What do the screens show for `Cc1ccc(-n2c(C)c([N+](=O)[O-])c3ccc(O)cc32)cc1`?
HttQ103 aggreg: inconclusive; HTT ATP protect: 33%[10 µM]

What do the screens show for `S=C(c1cn(CCOc2ccccc2)c2ccccc12)N1CCCC1`?
HttQ103 aggreg: inconclusive; HTT ATP protect: -4%[10 µM]; PNC inhibitor: -6

What do the screens show for `CC(C1CC1)N(C(=O)c1ccccc1[N+](=O)[O-])c1ccccc1` (centres undefined)?
HttQ103 aggreg: 16%; HTT ATP protect: 16%[10 µM]

Results for N#CCC1c2ccccc2CCN1C(=O)Nc1cccc(Cl)c1 (centres undefined) ?
HttQ103 aggreg: -19%; HTT ATP protect: 22%[10 µM]; PNC inhibitor: 25

Results for COc1ccc(CC(=O)NCc2nnc(SCc3ccc(C)cc3)n2C)cc1 ?
HttQ103 aggreg: 3%; PNC inhibitor: -92*

Results for CCOC(=O)c1cc(-c2ccccc2)n(CC(=O)Nc2ccc(OC)c(OC)c2)c1C ?
HttQ103 aggreg: 16%; HTT ATP protect: 25%[10 µM]; PNC inhibitor: -88*

Results for O=C1CC(Nc2ccc(N3CCOCC3)cc2)C(=O)N1c1ccccc1 (centres undefined) ?
HttQ103 aggreg: -2%; HTT ATP protect: -28%; PNC inhibitor: 11

What do the screens show for `O=C(O)CNC(=O)C(c1ccccc1)c1ccccc1`?
HttQ103 aggreg: 0%[9.22 µM]; HTT ATP protect: -4%[10 µM]

What do the screens show for `CC(=O)OC1COC(OC2C(O)C(C)OC(OC3C(OC4CCC5(C)C(CCC6(C)C5CC=C5C7CC(C)(C)CCC7(C(=O)O)CCC56C)C4(C)CO)OCC(O)C3O)C2O)C(O)C1OC(C)=O` (centres undefined)?
HttQ103 aggreg: -21%[9.22 µM]; HTT ATP protect: -38%[10 µM]

What do the screens show for `O=C(Cn1nc(C(=O)O)c2ccccc2c1=O)c1c[nH]c2ccccc12`?
HttQ103 aggreg: -5%[9.22 µM]; HTT ATP protect: 25%[10 µM]

Results for O=C(Nc1ccn(Cc2ccccc2F)n1)c1ccc(COc2ccc(Br)cc2)cc1 ?
HttQ103 aggreg: 0%; HTT ATP protect: 8%; PNC inhibitor: -108*

How did C=C(C)COc1ccc(-c2[nH]ncc2-c2ccc(Br)cc2)c(O)c1 do in these assays?
HttQ103 aggreg: inconclusive; PNC inhibitor: -1

What do the screens show for `COc1ccc(/C=C2\COc3ccccc3C2=O)cc1OC`?
HttQ103 aggreg: -6%; HTT ATP protect: 33%[0.074 µM]; PNC inhibitor: inconclusive

What do the screens show for `S=C(Nc1ccccc1)N1CCOCC1`?
HttQ103 aggreg: -2%[9.22 µM]; HTT ATP protect: -4%[10 µM]

Results for CCc1ccc2nc(N3C(=O)C(O)=C(C(=O)c4ccco4)C3c3cccs3)sc2c1 (centres undefined) ?
HttQ103 aggreg: -3%; HTT ATP protect: -6%[10 µM]; PNC inhibitor: -100*

How did CC(C)Nc1nc(-c2ccncc2)nc(-c2ccc(Cl)cc2)c1C#N do in these assays?
HttQ103 aggreg: 4%; HTT ATP protect: -32%

What do the screens show for `COc1ccc(NC(=S)NCCCN2CCCC2=O)c(OC)c1`?
HttQ103 aggreg: -5%[9.22 µM]; HTT ATP protect: -30%

What do the screens show for `O=C(CSc1nnc(-c2ccccc2)o1)NCC1CCCCC1`?
HttQ103 aggreg: -19%; HTT ATP protect: -6%; PNC inhibitor: -2

Results for Nc1nc(CN2CCC(Cc3ccccc3)CC2)nc(Nc2ccccc2)n1 ?
HttQ103 aggreg: -2%; HTT ATP protect: -17%; PNC inhibitor: -105*
